PubChem BioAssay AID1159580 (chemical genetic matrix, 2015)
Out of some 5,500 compounds screened, about 2,000 (36%) were called active. Another 18% or so got no clear call; they are omitted. No stated cut-off is given here; in the data, active means normalized growth mostly below about 0.91 (no sharp cut-off); inconclusive means no clear call, values can overlap the other calls; inactive means mostly above about 0.92. Some of the results follow.

Test: chemical genetic growth profiling, strain panel (AID 1159580);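 further: tested at 20 µM; growth read once vehicle control cultures reached saturation at 30 °C; 1 = growth at the plate median or of vehicle wells; lower values mean less growth of the strain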
Conditions: growth OD

Measured: normalized growth

CC12CCC(C1)C(C)(C)C2NC(=O)c1cccs1 (centres undefined)
inactive: S. cerevisiae deletion strains, locus YAL013W, strain DEP1, hits give low values 0.976 | S. cerevisiae deletion strains, locus YBR229C, strain ROT2, hits give low values 1.01 | S. cerevisiae deletion strains, locus YDL101C, strain DUN1, hits give low values 0.995 | S. cerevisiae deletion strains, locus YDL134C, strain PPH21, hits give low values 0.991 | S. cerevisiae deletion strains, locus YDR150W, strain NUM1, hits give low values 0.907 | S. cerevisiae deletion strains, locus YEL061C, strain CIN8, hits give low values 1.02 | S. cerevisiae deletion strains, locus YGR078C, strain PAC10, hits give low values 0.98 | S. cerevisiae deletion strains, locus YHR030C, strain SLT2, hits give low values 0.848 | S. cerevisiae deletion strains, locus YHR087W, strain rtc3, hits give low values 0.983 | S. cerevisiae deletion strains, locus YJL187C, strain SWE1, hits give low values 0.992 | S. cerevisiae deletion strains, locus YJR043C, strain POL32, hits give low values 0.956 | S. cerevisiae deletion strains, locus YJR075W, strain HOC1, hits give low values 0.97 | S. cerevisiae deletion strains, locus YLR039C, strain RIC1, hits give low values 1.03 | S. cerevisiae deletion strains, locus YLR058C, strain SHM2 (second series), hits give low values 0.994 | S. cerevisiae deletion strains, locus YLR085C, strain ARP6, hits give low values 0.944 | S. cerevisiae deletion strains, locus YLR262C, strain YPT6, hits give low values 1.03 | S. cerevisiae deletion strains, locus YML094W, strain GIM5, hits give low values 0.976 | S. cerevisiae deletion strains, locus YMR219W, strain ESC1, hits give low values 0.988 | S. cerevisiae deletion strains, locus YMR263W, strain SAP30, hits give low values 0.942 | S. cerevisiae deletion strains, locus YMR307W, strain GAS1, hits give low values 0.834 | S. cerevisiae deletion strains, locus YNL153C, strain GIM3, hits give low values 1 | S. cerevisiae deletion strains, locus YNL298W, strain CLA4 (second series), hits give low values 0.983 | S. cerevisiae deletion strains, locus YNL322C, strain KRE1, hits give low values 0.987 | S. cerevisiae deletion strains, locus YNR030W, strain Alg12, hits give low values 0.995 | S. cerevisiae deletion strains, locus YOL006C, strain TOP1, hits give low values 0.924 | S. cerevisiae deletion strains, locus YPL055C, strain LGE1, hits give low values 0.968 | S. cerevisiae deletion strains, locus YPL241C, strain CIN2, hits give low values 0.976 | S. cerevisiae deletion strains, locus YPR135W, strain CTF4, hits give low values 0.858 | S. cerevisiae strains, strain wild type, hits give low values 0.954
